Experimental data reported in PubChem BioAssay (EPA / NIEHS).
Values joined by “and” are separate entries in the source; they are usually repeats but may differ in a detail not shown here. Equal entries are not always repeated. Some compounds were tested as several samples or in several runs, with calls that do not always agree. Active and inactive are the calls of the source. Rule for the calls: active = hit-call score of the fitted dose curve at least 0.9, where 1 is the maximum; inactive = score below 0.9.

Columns and labels:
[1] = read-out: Tissue plasminogen activator (tPA), PLAT (gene 5327); experiment: BSK_BE3C_tPA: BioMAP Diversity Plus: BE3C Assay for Tissue plasminogen activator (tPA) Biomarker Activity (AID 2283041); conditions: primary human bronchial epithelial cells; actives raise or lower the signal
In short: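 Primary human bronchial epithelial cells in the BE3C system, exposed to compound for 24 h. tPA was quantified by ELISA; DMSO served as baseline, with gain or loss of signal fitted. Cytotoxicity checked in parallel cultures by SRB total-protein staining.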

[2] = read-out: Interleukin-8 (IL8), CXCL8 (gene 3576); experiment: BSK_CASM3C_IL8: BioMAP Diversity Plus: CASM3C Assay for Interleukin-8 (IL8) Biomarker Activity (AID 2283042); conditions: primary human coronary artery smooth muscle cells; actives raise or lower the signal;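 note: IL-8 protein level quantified by ELISA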
[3] = read-out: Human Leukocyte Antigen - DR isotype (HLADR), HLA-DRA (gene 3122); experiment: BSK_CASM3C_HLADR: BioMAP Diversity Plus: CASM3C Assay for Human Leukocyte Antigen - DR isotype (HLADR) Biomarker Activity (AID 2283043); conditions: primary human coronary artery smooth muscle cells; actives raise or lower the signal;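 note: cell-surface HLA-DR protein level quantified by ELISA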
[4] = read-out: Macrophage colony-stimulating factor (MCSF), CSF1 (gene 1435); experiment: BSK_CASM3C_MCSF: BioMAP Diversity Plus: CASM3C Assay for Macrophage colony-stimulating factor (MCSF) Biomarker Activity (AID 2283044); conditions: primary human coronary artery smooth muscle cells; actives raise or lower the signal;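 note: M-CSF protein amount quantified by ELISA after 24 h exposure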
[5] = read-out: Low-density lipoprotein receptor (LDLR), LDLR (gene 3949); experiment: BSK_CASM3C_LDLR: BioMAP Diversity Plus: CASM3C Assay for Low-density lipoprotein receptor (LDLR) Biomarker Activity (AID 2283045); conditions: primary human coronary artery smooth muscle cells; actives raise or lower the signal;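 note: LDLR protein level on the cell surface quantified by ELISA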
[6] = read-out: Monocyte Chemoattractant Protein-1 (MCP1), CCL2 (gene 6347); experiment: BSK_CASM3C_MCP1: BioMAP Diversity Plus: CASM3C Assay for Monocyte Chemoattractant Protein-1 (MCP1) Biomarker Activity (AID 2283046); conditions: primary human coronary artery smooth muscle cells; actives raise or lower the signal;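 note: MCP-1 level quantified by ELISA 24 h after dosing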
[7] = BSK_CASM3C_Proliferation: Cell Proliferation Assessment in the BioMAP Diversity Plus: CASM3C Assay (AID 2283047); conditions: primary human coronary artery smooth muscle cells;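 note: sulforhodamine B total protein stain as relative cell number at 560 nm; sub-confluent cells exposed 48 h before staining; fitted both ways against DMSO so gain or loss of cell number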
[8] = read-out: Monokine induced gamma interferon (MIG), CXCL9 (gene 4283); experiment: BSK_CASM3C_MIG: BioMAP Diversity Plus: CASM3C Assay for Monokine induced gamma interferon (MIG) Biomarker Activity (AID 2283048); conditions: primary human coronary artery smooth muscle cells; actives raise or lower the signal;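 note: MIG protein level measured by ELISA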
[9] = read-out: serum amyloid A (SAA), SAA1 (gene 6288); experiment: BSK_CASM3C_SAA: BioMAP Diversity Plus: CASM3C Assay for serum amyloid A (SAA) Biomarker Activity (AID 2283049); conditions: primary human coronary artery smooth muscle cells; actives raise or lower the signal;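 note: SAA protein level quantified by ELISA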
[10] = BSK_CASM3C_SRB: Viability Assessment in the BioMAP Diversity Plus: CASM3C Assay (AID 2283050); conditions: primary human coronary artery smooth muscle cells
[11] = read-out: Thrombomodulin, THBD (gene 7056); experiment: BSK_CASM3C_Thrombomodulin: BioMAP Diversity Plus: CASM3C Assay for Thrombomodulin Biomarker Activity (AID 2283051); conditions: primary human coronary artery smooth muscle cells; actives raise or lower the signal;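 note: thrombomodulin protein level measured by ELISA 24 h after dosing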
[12] = read-out: Tissue Factor, F3 (gene 2152); experiment: BSK_CASM3C_TissueFactor: BioMAP Diversity Plus: CASM3C Assay for Tissue Factor Biomarker Activity (AID 2283052); conditions: primary human coronary artery smooth muscle cells; actives raise or lower the signal;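 note: cell surface tissue factor protein level read by ELISA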
[13] = read-out: Interferon-gamma inducible Protein 10 (IP10), CXCL10 (gene 3627); experiment: BSK_hDFCGF_IP10: BioMAP Diversity Plus: hDFCGF Assay for Interferon-gamma inducible Protein 10 (IP10) Biomarker Activity (AID 2283053); conditions: primary human foreskin fibroblasts; actives raise or lower the signal
In short: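 Primary human foreskin fibroblasts exposed to chemicals for 24 h. IP-10 measured by ELISA; changes fitted bidirectionally against DMSO baseline.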

[14] = read-out: Urokinase-type plasminogen activator receptor (uPAR), PLAUR (gene 5329); experiment: BSK_CASM3C_uPAR: BioMAP Diversity Plus: CASM3C Assay for Urokinase-type plasminogen activator receptor (uPAR) Biomarker Activity (AID 2283054); conditions: primary human coronary artery smooth muscle cells; actives raise or lower the signal;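 note: cell-surface uPAR protein level quantified by ELISA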
[15] = read-out: Vascular cell adhesion molecule 1 (VCAM1), VCAM1 (gene 7412); experiment: BSK_CASM3C_VCAM1: BioMAP Diversity Plus: CASM3C Assay for Vascular cell adhesion molecule 1 (VCAM1) Biomarker Activity (AID 2283055); conditions: primary human coronary artery smooth muscle cells; actives raise or lower the signal;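 note: VCAM-1 protein level quantified by ELISA on the cells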
[16] = read-out: Collagen III, COL3A1 (gene 1281); experiment: BSK_hDFCGF_CollagenIII: BioMAP Diversity Plus: hDFCGF Assay for Collagen III Biomarker Activity (AID 2283056); conditions: primary human foreskin fibroblasts; actives raise or lower the signal
In short: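 ELISA readout of Collagen III in human dermal (foreskin) fibroblasts, taken 24 h post-treatment. Gain or loss relative to DMSO vehicle fitted in both directions.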

[17] = read-out: Epidermal growth factor receptor (EGFR), EGFR (gene 1956); experiment: BSK_hDFCGF_EGFR: BioMAP Diversity Plus: hDFCGF Assay for Epidermal growth factor receptor (EGFR) Biomarker Activity (AID 2283057); conditions: primary human foreskin fibroblasts; actives raise or lower the signal
In short: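 Primary human foreskin fibroblasts (hDFCGF system), sampled 24 h after dosing; EGFR quantified by ELISA. Bidirectional fit relative to DMSO baseline; SRB total-protein staining in parallel cultures for cytotoxicity.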

[18] = read-out: Interleukin-8 (IL8), CXCL8 (gene 3576); experiment: BSK_hDFCGF_IL8: BioMAP Diversity Plus: hDFCGF Assay for Interleukin-8 (IL8) Biomarker Activity (AID 2283058); conditions: primary human foreskin fibroblasts; actives raise or lower the signal
In short: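 IL-8 levels read by ELISA at 24 hours after dosing human skin fibroblast cultures. Parallel SRB staining assessed overt cytotoxicity, and gain or loss of signal was fitted against DMSO control.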

[19] = BSK_hDFCGF_Proliferation: Cell Proliferation Assessment in the BioMAP Diversity Plus: hDFCGF Assay (AID 2283059); conditions: primary human foreskin fibroblasts;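 note: curves fitted for both rise and fall of signal versus DMSO baseline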
In short: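 Sub-confluent human foreskin fibroblast cultures receive test chemical […]. Relative cell number is quantified by sulforhodamine B staining (0.1%, after 10% TCA fixation) at 560 nm, with bidirectional fitting referenced to DMSO.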

[20] = read-out: Macrophage colony-stimulating factor (MCSF), CSF1 (gene 1435); experiment: BSK_hDFCGF_MCSF: BioMAP Diversity Plus: hDFCGF Assay for Macrophage colony-stimulating factor (MCSF) Biomarker Activity (AID 2283060); conditions: primary human foreskin fibroblasts; actives raise or lower the signal
In short: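 M-CSF levels read by ELISA at 24 h post-dosing in human skin fibroblasts. Parallel cultures stained with SRB assessed cytotoxicity at the same time point; response fitted in both directions against the DMSO baseline.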

Measured: AC50

CC(O)CO (stereo not given)
inactive: all assays above

CC[C@H](C)[C@@H](C(=O)O)n1sc2ccccc2c1=O
inactive: all assays above

FC(F)(I)C(F)(F)C(F)(F)C(F)(F)C(F)(F)C(F)(F)I
inactive: [1] | [11] | [12] | [17]
active: [2] 30 µM [middle of 5 runs] | [4] 25.9 µM [middle of 5 runs] | [5] 22 µM [middle of 5 runs] | [6] 21.6 µM [middle of 5 runs] | [7] 13.6 µM [middle of 5 runs] | [8] 29.7 µM [middle of 5 runs] | [9] 17 µM [middle of 5 runs] | [10] 23.3 µM [middle of 5 runs] | [11] 17.8 µM and 50.8 µM and 7.99 µM | [12] 23.7 µM and 16.2 µM and 30 µM | [13] 5.72 µM [middle of 5 runs] | [14] 23.7 µM [middle of 5 runs] | [15] 19.8 µM [middle of 5 runs] | [16] 4.16 µM [middle of 5 runs] | [18] 7.02 µM [middle of 5 runs] | [19] 2.06 µM [middle of 5 runs] | [20] 4.77 µM [middle of 5 runs]

NC(=O)N1C(=O)C(C(=O)c2cc(Cl)cs2)c2cc(F)c(Cl)cc21 (stereo not given)
inactive: [2] | [4] | [5] | [8] | [9] | [11] | [12] | [17]
active: [1] 2.33 µM | [3] 14.1 µM | [6] 7.46 µM | [7] 27.4 µM | [10] 23.8 µM | [13] 5.92 µM | [14] 27.3 µM | [15] 5.41 µM | [16] 4.54 µM | [18] 16.6 µM | [19] 1.54 µM | [20] 2.1 µM

Oc1cccc(O)c1
inactive: all assays above

CC(=O)NC1(c2cccc(F)c2)CCN(CC[C@@]2(c3ccc(Cl)c(Cl)c3)CN(c3ccccc3)C(=O)CO2)CC1
active: [1] 16.6 µM | [3] 28.2 µM | [5] 4.58 µM | [7] 27.3 µM | [10] 23.8 µM | [11] 26.1 µM | [13] 28.2 µM | [14] 16.6 µM | [16] 6.66 µM | [18] 25.9 µM | [19] 13.4 µM | [20] 24.5 µM
inactive: [2] | [4] | [6] | [8] | [9] | [12] | [15] | [17]

O=C(OCCOCCOC(=O)c1ccccc1)c1ccccc1
inactive: all assays above

CCc1ccc(CCOc2ccc(CC3SC(=O)NC3=O)cc2)nc1 (stereo not given)
inactive: all assays above

C#C[C@]1(O)CC[C@H]2[C@@H]3CCC4=CC(=O)CC[C@@H]4[C@H]3CC[C@@]21C
not listed: [7]
inactive: all other assays above

CC(C)(C)c1cc(C(C)(C)C)c(O)c(C(C)(C)C)c1
active: [5] 11.8 µM | [11] 6.88 µM | [13] 32.8 µM | [16] 29.3 µM | [18] 31.5 µM | [19] 10.8 µM | [20] 31.5 µM
inactive: all other assays above

O=C(O)c1ccccc1C(c1ccc(O)cc1)c1ccc(O)cc1
inactive: all assays above

CCCCCCCCCCCCN1CCCC1=O
active: [1] 15.4 µM | [7] 32.7 µM | [10] 27.4 µM | [11] 27.9 µM | [13] 30.9 µM | [16] 14.4 µM | [18] 34.6 µM | [19] 14.6 µM | [20] 31 µM
inactive: all other assays above

OC1CCCCC1
active: [2] 14.8 µM | [9] 23.1 µM
inactive: all other assays above

OC1CCC(C2CCCCC2)CC1 (stereo not given)
inactive: all assays above

CCCOC(=O)c1ccc(O)cc1
inactive: all assays above

CC(C)CCCCCCOC(=O)CCCCC(=O)OCCCCCCC(C)C
inactive: all assays above

CC(C)(C)c1cccc(C(C)(C)C)c1O
active: [12] 20 µM | [13] 37.8 µM | [16] 35.9 µM | [18] 36.8 µM | [19] 35 µM | [20] 31 µM
inactive: all other assays above

CN(C)C=O
inactive: all assays above

CCN(CC)CCNc1ccc(CNC=O)c2sc3ccc(OC)cc3c(=O)c12
inactive: [1] | [5] | [8] | [17]
active: [2] 35.6 µM | [3] 12.3 µM | [4] 25.9 µM | [6] 26.9 µM | [7] 20 µM | [9] 20.3 µM | [10] 26.3 µM | [11] 31.2 µM | [12] 5.33 µM | [13] 15.5 µM | [14] 11.1 µM | [15] 12 µM | [16] 16.2 µM | [18] 33.7 µM | [19] 6.31 µM | [20] 12.9 µM

CCCCCCCCC(=O)O
inactive: all assays above

COCC(C)OCC(C)O (stereo not given)
inactive: all assays above

CCCCC(CC)COC(=O)CCCCC(=O)OCC(CC)CCCC (stereo not given)
inactive: all assays above

CCCOc1sc(C(=O)N2CCC(c3cc(CN)ccc3F)CC2)c(C)c1Br
active: [1] 5.19 µM | [2] 15.4 µM | [3] 4.87 µM | [4] 9.62 µM | [5] 27.1 µM | [6] 17.5 µM | [7] 7.94 µM | [8] 27.8 µM | [9] 11.9 µM | [10] 12.9 µM | [11] 32.6 µM | [12] 10.8 µM | [13] 10.4 µM | [14] 8.94 µM | [15] 18.6 µM | [16] 7.98 µM | [17] 5.12 µM | [18] 7.73 µM | [19] 3.1 µM | [20] 6.92 µM
